The entries come from a sample that favours the strongest signals as a whole.
What was measured:
Assay in all cases: glycan array binding signal (z-score within array); higher = stronger binding
Conditions in all cases: glycan notation: IUPAC condensed, linker removed
[1] = target: Fuc(a1-2)Gal(b1-4)GlcNAc(b1-3)[Fuc(a1-3)[Gal(b1-4)]GlcNAc(b1-6)]Gal(b1-4)Glc
Procedure, shortened: (§1)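 Negative Z-scores can be read as non-binding. The Z-score is calculated within each array and then averaged across arrays of one protein sequence at different concentrations or buffers and across linkers. Arrays, 3228 in all, were curated from the Consortium for Functional Glycomics database and kept only where the protein sequence was available.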

[2] = target: Fuc(a1-2)Gal(b1-4)[Fuc(a1-3)]GlcNAc(b1-2)[Fuc(a1-2)Gal(b1-4)[Fuc(a1-3)]GlcNAc(b1-4)]Man(a1-3)[Fuc(a1-2)Gal(b1-4)[Fuc(a1-3)]GlcNAc(b1-2)Man(a1-6)]Man(b1-4)GlcNAc(b1-4)GlcNAc
Procedure, shortened: as §1

[3] = target: Fuc(a1-2)[Gal(a1-3)]Gal(b1-4)GlcNAc(b1-3)[Fuc(a1-2)[Gal(a1-3)]Gal(b1-4)GlcNAc(b1-6)]GalNAc
Procedure, shortened: as §1

[4] = target: Fuc(a1-2)[Gal(a1-3)]Gal(b1-4)[Fuc(a1-3)]GlcNAc(b1-3)GalNAc
Procedure, shortened: as §1

[5] = target: Fuc(a1-2)[GalNAc(a1-3)]Gal(b1-3)GlcNAc(b1-6)GalNAc
Procedure, shortened: as §1

[6] = target: Fuc(a1-2)[GalNAc(a1-3)]Gal(b1-4)[Fuc(a1-3)]GlcNAc(b1-3)GalNAc
Procedure, shortened: as §1

[7] = target: Fuc(a1-3)[Gal(b1-4)]GlcNAc(b1-2)Man(a1-3)[Fuc(a1-3)[Gal(b1-4)]GlcNAc(b1-2)Man(a1-6)]Man(b1-4)GlcNAc(b1-4)[Fuc(a1-6)]GlcNAc
Procedure, shortened: as §1

[8] = target: Fuc(a1-3)[Gal(b1-4)]GlcNAc(b1-3)Gal(b1-4)[Fuc(a1-3)]GlcNAc
Procedure, shortened: as §1

[9] = target: Fuc(a1-3)[Gal(b1-4)]GlcNAc(b1-6)[Gal(b1-3)GlcNAc(b1-3)]Gal(b1-4)Glc
Procedure, shortened: as §1

[10] = target: Fuc(a1-3)[Gal3S(b1-4)]GlcNAc6S
Procedure, shortened: as §1

[11] = target: Fuc(a1-3)[GalNAc(b1-4)]GlcNAc6S
Procedure, shortened: as §1

[12] = target: Gal(a1-3)Gal(b1-3)GlcNAc(b1-2)Man(a1-3)[Gal(a1-3)Gal(b1-3)GlcNAc(b1-2)Man(a1-6)]Man(b1-4)GlcNAc(b1-4)GlcNAc
Procedure, shortened: as §1

[13] = target: Gal(a1-3)Gal(b1-3)[Fuc(a1-4)]GlcNAc(b1-2)Man(a1-3)[Gal(a1-3)Gal(b1-3)[Fuc(a1-4)]GlcNAc(b1-2)Man(a1-6)]Man(b1-4)GlcNAc(b1-4)GlcNAc
Procedure, shortened: as §1

Gal(a1-3)Gal(b1-4)GlcNAc = target: Gal(a1-3)Gal(b1-4)GlcNAc
Procedure, shortened: as §1

[14] = target: Gal(a1-4)Gal(b1-4)GlcNAc(b1-2)Man(a1-3)[Gal(a1-4)Gal(b1-4)GlcNAc(b1-2)Man(a1-6)]Man(b1-4)GlcNAc(b1-4)GlcNAc
Procedure, shortened: as §1

Gal(b1-3)Gal(b1-4)GlcNAc = target: Gal(b1-3)Gal(b1-4)GlcNAc
Procedure, shortened: as §1

Gal(b1-3)GalNAc = target: Gal(b1-3)GalNAc
Procedure, shortened: as §1

[15] = target: Gal(b1-3)GlcNAc(b1-3)Gal(b1-4)Glc
Procedure, shortened: as §1

[16] = target: Gal(b1-3)GlcNAc(b1-3)Gal(b1-4)GlcNAc
Procedure, shortened: as §1

[17] = target: Gal(b1-3)[Fuc(a1-4)]GlcNAc(b1-2)Man
Procedure, shortened: as §1

[18] = target: Gal(b1-3)[Fuc(a1-4)]GlcNAc(b1-3)Gal(b1-3)[Fuc(a1-4)]GlcNAc
Procedure, shortened: as §1

[19] = target: Gal(b1-3)[Fuc(a1-4)]GlcNAc(b1-6)GalNAc
Procedure, shortened: as §1

[20] = target: Gal(b1-4)GlcNAc(b1-2)[Gal(b1-4)GlcNAc(b1-4)]Man(a1-3)[Gal(b1-4)GlcNAc(b1-2)Man(a1-6)]Man(b1-4)GlcNAc(b1-4)GlcNAc
Procedure, shortened: as §1

[21] = target: Gal(b1-4)GlcNAc(b1-2)[Gal(b1-4)GlcNAc(b1-6)]Man(a1-6)[GlcNAc(b1-4)][Gal(b1-4)GlcNAc(b1-2)Man(a1-3)]Man(b1-4)GlcNAc(b1-4)GlcNAc
Procedure, shortened: as §1

[22] = target: Gal(b1-4)GlcNAc(b1-3)Gal(b1-4)Glc
Procedure, shortened: as §1

[23] = target: Gal(b1-4)GlcNAc(b1-6)[Gal(b1-3)]GalNAc
Procedure, shortened: as §1

Gal3S(b1-3)GlcNAc = target: Gal3S(b1-3)GlcNAc
Procedure, shortened: as §1

Gal6S(b1-4)GlcNAc6S = target: Gal6S(b1-4)GlcNAc6S
Procedure, shortened: as §1

[24] = target: GalNAc(b1-4)GlcNAc(b1-2)Man(a1-3)[GalNAc(b1-4)GlcNAc(b1-2)Man(a1-6)]Man(b1-4)GlcNAc(b1-4)GlcNAc
Procedure, shortened: as §1

GlcA(b1-3)Gal = target: GlcA(b1-3)Gal
Procedure, shortened: as §1

[25] = target: GlcNAc(a1-3)Gal(b1-4)GlcNAc
Procedure, shortened: as §1

[26] = target: GlcNAc(b1-3)Gal(b1-4)GlcNAc(b1-3)Gal(b1-4)GlcNAc(b1-2)Man(a1-3)[GlcNAc(b1-3)Gal(b1-4)GlcNAc(b1-3)Gal(b1-4)GlcNAc(b1-2)Man(a1-6)]Man(b1-4)GlcNAc(b1-4)GlcNAc
Procedure, shortened: as §1

[27] = target: GlcNAc(b1-3)Gal(b1-4)GlcNAc(b1-3)Gal(b1-4)GlcNAc(b1-3)Gal(b1-4)GlcNAc(b1-3)Gal(b1-4)GlcNAc(b1-2)Man(a1-3)[GlcNAc(b1-3)Gal(b1-4)GlcNAc(b1-3)Gal(b1-4)GlcNAc(b1-3)Gal(b1-4)GlcNAc(b1-3)Gal(b1-4)GlcNAc(b1-2)Man(a1-6)]Man(b1-4)GlcNAc(b1-4)GlcNAc
Procedure, shortened: as §1

[28] = target: GlcNAc(b1-3)Gal(b1-4)GlcNAc(b1-3)GalNAc
Procedure, shortened: as §1

[29] = target: GlcNAc(b1-6)Gal(b1-4)GlcNAc
Procedure, shortened: as §1

Man(a1-3)[Man(a1-6)]Man = target: Man(a1-3)[Man(a1-6)]Man
Procedure, shortened: as §1

[30] = target: Neu5Ac(a2-3)Gal(b1-3)GlcNAc(b1-2)Man
Procedure, shortened: as §1

[31] = target: Neu5Ac(a2-3)Gal(b1-3)[Fuc(a1-4)]GlcNAc(b1-3)Gal(b1-4)[Fuc(a1-3)]GlcNAc
Procedure, shortened: as §1

[32] = target: Neu5Ac(a2-3)Gal(b1-4)GlcNAc(b1-2)[Neu5Ac(a2-3)Gal(b1-4)GlcNAc(b1-4)]Man(a1-3)[GlcNAc(b1-4)][Neu5Ac(a2-3)Gal(b1-4)GlcNAc(b1-2)[Neu5Ac(a2-3)Gal(b1-4)GlcNAc(b1-6)]Man(a1-6)]Man(b1-4)GlcNAc(b1-4)GlcNAc
Procedure, shortened: as §1

[33] = target: Neu5Ac(a2-3)Gal(b1-4)GlcNAc(b1-2)[Neu5Ac(a2-3)Gal(b1-4)GlcNAc(b1-4)]Man(a1-3)[GlcNAc(b1-4)][Neu5Ac(a2-3)Gal(b1-4)GlcNAc(b1-4)Man(a1-6)]Man(b1-4)GlcNAc(b1-4)GlcNAc
Procedure, shortened: as §1

[34] = target: Neu5Ac(a2-6)Gal(b1-4)GlcNAc(b1-2)Man(a1-6)Man(b1-4)GlcNAc(b1-4)GlcNAc
Procedure, shortened: as §1

[35] = target: Neu5Ac(a2-6)Gal(b1-4)GlcNAc(b1-2)Man(a1-6)[Gal(b1-4)GlcNAc(b1-2)Man(a1-3)]Man(b1-4)GlcNAc(b1-4)GlcNAc
Procedure, shortened: as §1

[36] = target: Neu5Ac(a2-6)Gal(b1-4)GlcNAc(b1-3)GalNAc
Procedure, shortened: as §1

[37] = target: Neu5Ac(a2-8)Neu5Ac(a2-3)[GalNAc(b1-4)]Gal(b1-4)Glc
Procedure, shortened: as §1

[38] = target: Neu5Ac9Ac(a2-3)Gal(b1-3)GlcNAc
Procedure, shortened: as §1

[39] = target: Neu5Gc(a2-3)Gal(b1-3)[Fuc(a1-4)]GlcNAc
Procedure, shortened: as §1

[40] = target: Neu5Gc(a2-3)Gal(b1-4)[Fuc(a1-3)]GlcNAc
Procedure, shortened: as §1

B1: B936 (Bifidobacterium sp) (protein)
chain: MKNWKKAIALVASAAALVSVAACGPSNAGGSSDSGKKTVGFVAVGPEGGFRTANEKDIQKAFEDAGFDLTYSPTQNNDQQKQIQAFNKFVNDEVDAIILSSTEDSGWDDSLKKAAEAEIPVFTVDRNVDVKDAEAKKAIVAHIGPSNVWCGEQAAEFVNKNFPDGANGFILEGPAGLSVVKDRGTGWGNKVASNVKVLESQSANWSTDEAKTVTAGLLDKYKSDNPQFIFAQNDEMGLGAAQAVDAAGLKGKVKIITIDGTKNALQALVDGDLSYVIEYNPIFGKETAQAVKDYLDGKTVEKDIEIESKTFDAASAKEALDNNTRAY
[1]
  glycan array binding signal (z-score): -0.124
[2]
  glycan array binding signal (z-score): 0.564
[3]
  glycan array binding signal (z-score): -0.277
[4]
  glycan array binding signal (z-score): -0.217
[5]
  glycan array binding signal (z-score): 0.424
[6]
  glycan array binding signal (z-score): -0.006
[7]
  glycan array binding signal (z-score): 0.198
[8]
  glycan array binding signal (z-score): -0.555
[9]
  glycan array binding signal (z-score): -0.786
[10]
  glycan array binding signal (z-score): 0.399
[11]
  glycan array binding signal (z-score): -0.367
[12]
  glycan array binding signal (z-score): 2.85
[13]
  glycan array binding signal (z-score): 2.05
Gal(a1-3)Gal(b1-4)GlcNAc
  glycan array binding signal (z-score): -0.375
[14]
  glycan array binding signal (z-score): 2.19
Gal(b1-3)Gal(b1-4)GlcNAc
  glycan array binding signal (z-score): 11.1
Gal(b1-3)GalNAc
  glycan array binding signal (z-score): 4.57
[15]
  glycan array binding signal (z-score): 1.71
[16]
  glycan array binding signal (z-score): 4.33
[17]
  glycan array binding signal (z-score): 1.8
[18]
  glycan array binding signal (z-score): -0.183
[19]
  glycan array binding signal (z-score): 1.04
[20]
  glycan array binding signal (z-score): -0.689
[21]
  glycan array binding signal (z-score): -0.558
[22]
  glycan array binding signal (z-score): 3.24
[23]
  glycan array binding signal (z-score): 0.173
Gal3S(b1-3)GlcNAc
  glycan array binding signal (z-score): 0.121
Gal6S(b1-4)GlcNAc6S
  glycan array binding signal (z-score): 0.127
[24]
  glycan array binding signal (z-score): 3.25
GlcA(b1-3)Gal
  glycan array binding signal (z-score): -0.516
[25]
  glycan array binding signal (z-score): 0.799
[26]
  glycan array binding signal (z-score): 0.824
[27]
  glycan array binding signal (z-score): -0.371
[28]
  glycan array binding signal (z-score): -0.806
[29]
  glycan array binding signal (z-score): -0.106
Man(a1-3)[Man(a1-6)]Man
  glycan array binding signal (z-score): -0.318
[30]
  glycan array binding signal (z-score): 0.307
[31]
  glycan array binding signal (z-score): 0.193
[32]
  glycan array binding signal (z-score): -0.471
[33]
  glycan array binding signal (z-score): 0.275
[34]
  glycan array binding signal (z-score): 0.197
[35]
  glycan array binding signal (z-score): -0.37
[36]
  glycan array binding signal (z-score): 2.06
[37]
  glycan array binding signal (z-score): -0.488
[38]
  glycan array binding signal (z-score): -0.521
[39]
  glycan array binding signal (z-score): 0.081
[40]
  glycan array binding signal (z-score): -0.593

Reference: the supplement of paper PMC8728848
